We go through 39 compounds from PubChem BioAssay (NCI).

Values joined by “and” are separate entries in the source; they are usually repeats but may differ in a detail not shown here. Equal entries are not always repeated. About 83,000 compounds went through this panel and 20% of them were active in at least one assay; those are over-represented in the sample as a whole.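 Percent growth is the endpoint: 0 to 100 indicates growth inhibition (40 means 60% inhibition), 0 means no net growth, and negative values indicate cell death.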 Active and inactive are the calls of the source. Rule for the calls: active = growth percent below 10; inactive = the rest.

The subject of the assay is HL-60(TB) leukemia. In words: NCI-60 one-dose screen, 48 h (100 = growth as untreated, 0 = no growth, -100 = all killed). The following applies: 10 µM unless noted.
As for `COc1ccc2occ(C3=C(c4c[nH]c5ccccc45)C(=O)N(O)C3=O)c2c1`, the growth was 97.3% (inactive). Turning to `O=c1c(N=Nc2nccs2)c(-c2ccccc2)[nH]n1-c1nc(-c2ccccc2)cs1`, the growth is 15.8% (inactive).

Regarding `CC1=CSC2=NC(c3ccc(Cl)c(Cl)c3)=CC(c3ccc(Cl)cc3)N12` (centres undefined), the growth was 47.7% (inactive). The same measure for `O=C(CNc1c(Cl)cccc1Cl)Nc1ccc(-c2nc3ccccc3s2)cc1`: 70.7% (inactive); for `Cc1ccc2c(c1)-c1cc(C)nn1-c1ccc(C#N)cc1O2`: 69.2% (inactive); for `Cc1cccc(C)c1NC(=O)CN(CC(C)C)CC(O)COc1ccccc1` (centres undefined): 98% (inactive). The figure for `Nc1c(C(=O)Nc2ccccc2)sc2nc3c(cc12)C(O)CCC3` (centres undefined) is -8.34% (active). As to `CCN1C(=O)/C(=C/N2N=C(c3ccc(Cl)cc3)CC2c2ccc(OC)cc2)SC1=S` (centres undefined), the growth was 67.1% (inactive). The figure for `CC1(C)[C@@H](OC(=O)CCC(=O)O)CC[C@]2(C)[C@H]3C(=O)C=C4[C@@H]5C[C@@](C)(C(=O)O)CC[C@]5(C)CC[C@@]4(C)[C@]3(C)CC[C@@H]12` is 84.9% (inactive) and -56.3% (active). The same measure for `COc1ccc(-c2nnc(SCC(=O)Nc3ccc(C(=O)/C=C/c4ccccc4)cc3)o2)cc1OC`: 90% (inactive); for `COc1ccc(C2C3=C(COC3=O)N(CCO)c3cc4c(cc32)OCCO4)cc1` (centres undefined): 82.1% (inactive).

Consider `COc1ccc(C(=O)c2cc(OC)c3c(c2)OCO3)cc1O`, for which the growth was 13.4% (inactive). Take `CCN(CC)CCc1nc(-c2ccccc2)no1`: the growth was 104% (inactive).

On to `CC(=O)OCC(=O)[C@@]1(O)CC[C@H]2[C@@H]3CC[C@@H]4C[C@H](O)CC[C@]4(C)[C@H]3C(=O)C[C@@]21C`, for which the growth was 94% (inactive). The same measure for `Cc1c(Cl)cccc1NC(=O)c1sc2nc3c(cc2c1N)CCCCC3`: -24.9% (active); for `N#Cc1nn(-c2cc(=O)[nH]c3ccc(Cl)cc23)c(N)c1C#N`: 0.972% (active). The figure for `COc1ccc(Cn2cc(Cn3c(=O)c(-c4nc5ccccc5[nH]4)cc4ccccc43)nn2)c(OC)c1OC` is 7.75% (active).

Regarding `C[C@]12CC[C@@H]3c4ccc(O)c([N+](=O)[O-])c4CC[C@H]3[C@@H]1CCC2=O`, the growth was 93.7% (inactive). On to `O=C(CCc1nnc(Cn2cnc3nc[nH]c3c2=O)o1)c1nc2ncccc2[nH]1`, for which the growth was 99.9% (inactive). The same measure for `NC(=O)NO`: 82.9% (inactive) and 72.8% (inactive). The figure for `CCCN(CCC)C(=O)c1ccc(C)cc1` is 100% (inactive); for `COc1cc(/C=C/c2cc(/C=C/c3ccc(O)c(OC)c3)n(-c3c(Cl)cccc3Cl)c(=O)n2)ccc1O` it is 13.5% (inactive). The same measure for `Cc1cc(Cl)ccc1NC(=O)c1cc2ccccc2cc1O`: 1.45% (active); for `CN(C)CCCn1c(=O)c2cc([N+](=O)[O-])ccc2c2cnc3[nH]ccc3c21`: 90.4% (inactive); for `O=C1CC23OC4ON=C(Br)C4C2C(O)c2ccccc2N13` (centres undefined): 102% (inactive). Regarding `C=C1C(=O)O[C@H]2[C@H]1CC/C(Cn1cc(CNC(=O)c3cc4ccccc4[nH]3)nn1)=C\CC[C@@]1(C)O[C@@H]21`, the growth is -20.8% (active). The figure for `COC(=O)/C=C/c1cc(O)c2oc(-c3ccc(O)c(O)c3)c(C(=O)OC)c2c1` is 6.46% (active); for `COc1cc2c(cc1OCCCOc1ccc(-c3cc4ccccc4c4ccccc34)cc1)N=C[C@@H]1CCCN1C2=O` it is -11.8% (active); for `COc1cccc(-c2cc(-c3cccs3)c(C#N)c(=O)[nH]2)c1` it is 102% (inactive). The same measure for `CN1C(=O)N(C)C2Nn3c(s/c(=C\c4ccc(Cl)cc4Cl)c3=O)=NC21` (centres undefined): 41.5% (inactive); for `OC(COc1cccc2ccccc12)CN1CCN(c2ccc(Cl)cc2)CC1` (centres undefined): 55.5% (inactive) and 75.2% (inactive); for `CC(=O)Nc1ccc(S(=O)(=O)Nc2cccc(-c3nc(-c4ccc(NC(=O)c5cccnc5)cc4Cl)no3)c2)cc1`: 24% (inactive). For the compound `c1ccc(C(NC2CC3CCC2C3)c2ccccc2)cc1` (centres undefined), the growth was 100% (inactive).

For `CCOC(=O)C1OC2(CCCC2)OC1C(=O)OCC` (centres undefined), the growth was 87.4% (inactive). For the compound `CNC(=O)Cc1nc(-c2cccc(NS(=O)(=O)c3c(F)cccc3F)c2F)c(-c2ccnc(Nc3ccccc3)n2)s1`, the growth is 57.8% (inactive). The figure for `NS(=O)(=O)c1ccc(C2C3=C(CCCC3=O)OC3=C2C(=O)c2ccccc2C3=O)cc1` (centres undefined) is -40.5% (active); for `CCCCCCCCCCCCCCCCCCOc1cccc(CCOP(=O)(O)OCC[N+](C)(C)C)c1` it is 73.4% (inactive); for `CCOc1ccc2cc(-c3nn(CC4CCNCC4)c4ncnc(N)c34)ccc2c1` it is 98.1% (inactive) and 19.7% (inactive).

In the case of `c1ccc(C2=NN[C@H](c3cn(-c4ccccc4)nc3-c3ccccc3)C2)cc1`, the growth was 112% (inactive).
